# Experimental data as given in PubChem BioAssay AID2540 (Sanford-Burnham Center for Chemical Genomics, 2010).
# Screen size: about 330,000 compounds; about 4,100 (1.2%) were called active. The sample holds actives, similar compounds and a random draw of the others, so the mix is not that of the screen. Values without a mark were called inactive. Cut-off read from the data, not from the text of the source: active = inhibition above about 50%; inactive = the rest.
# Target: Sentrin-specific protease 8 (Homo sapiens) (UniProt Q96LD8)
# Test: SENP8 protease inhibitors, primary screen, biochemical, luminescence (AID 2540)
# Conditions: purified SENP8, Z-RLRGG-aminoluciferin cleavage, at 10 µM, stronger effect = higher value
# Chain of Sentrin-specific protease 8 (Homo sapiens) (Q96LD8 whole entry, looked up): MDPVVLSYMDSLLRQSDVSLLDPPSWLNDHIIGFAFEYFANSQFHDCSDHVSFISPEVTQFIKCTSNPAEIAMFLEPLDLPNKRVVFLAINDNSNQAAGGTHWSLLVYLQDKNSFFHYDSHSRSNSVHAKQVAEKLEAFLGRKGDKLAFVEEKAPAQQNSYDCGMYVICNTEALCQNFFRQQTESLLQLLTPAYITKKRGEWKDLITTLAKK
row,Structure (SMILES),inhibition
1,CCOc1nnc(C)c2c(C)n(-c3cccc(Cl)c3)nc12,8.66%
2,O=C(Cc1ccccc1)Nc1cccc(NC(=O)c2ccccc2)c1,-8.4%
3,CC(Sc1nnc(-c2cccs2)n1C1CC1)C(=O)NCC1CCCO1 (stereo not given),-0.203%
4,CCc1ccc(NC(=O)C(=O)NNC(=O)c2cccs2)cc1,69.7% (active)
5,COc1ccccc1N=C(C)C1=C(O)COC1=O,-4.5%
6,CCOC(=O)/C(=C\c1ccc([N+](=O)[O-])cc1)C(=O)c1cc(C(C)=O)c(Nc2ccccc2)s1,6.19%
7,C=CCNC(=S)N1CCN(CCN=Cc2c(C)[nH]n(-c3ccc([N+](=O)[O-])cc3)c2=O)CC1,61.4% (active)
8,COc1ccc(C(=O)Nc2cccc(S(C)(=O)=O)c2)cc1,-4.36%
9,CSC1=N/C(=C\C=C\c2cccs2)C(=O)S1,53.6% (active)
10,COc1ccc(C2=NN(c3nc4ccccc4s3)C(=O)C2)cc1,10.1%
11,O=[N+]([O-])c1ccc2c(c1)Nc1nc3ccccc3nc1N2,-4.07%
12,O=[N+]([O-])c1ccc(C=Nc2ccc(Cl)cc2Cl)s1,59.6% (active)
13,Cc1ccc(S(=O)(=O)N2CCCCC2)cc1C(=O)N1CCN(CCO)CC1,4.2%
14,Cc1ccccc1N1CC(c2nc3ccccc3[nH]2)CC1=O (stereo not given),2.73%
15,Cc1ccc(C(=O)NNC2=Nc3cc([N+](=O)[O-])ccc3OC2)cc1,-6.4%
16,COc1ccc(C2C3=C(OC(C)=O)c4ccccc4C3=Nc3c2c(=O)n(C)c(=O)n3C)cc1 (stereo not given),7.93%
17,CCN1CCN(c2ccc(S(=O)(=O)N3CCCCC3)cc2NC(=O)c2cccc(NC(C)=O)c2)CC1,-4.93%
18,O=c1oc2cc(O)ccc2cc1-c1ccc(F)cc1,95.4% (active)
19,CCN(CC)c1ccc(S(=O)(=O)N2CCCCC2)cc1NC(=O)C1=COCCO1,-1.53%
20,COC(=O)c1ccc(Sc2ccc(F)cc2)c(N)c1,-1.32%
21,Nc1ccc(-c2nnc(-c3ccccc3)o2)cc1,40%
22,Cc1cc(C(=O)CCl)c(C)n1CC1COc2ccccc2O1 (stereo not given),-8.88%

row,Structure (SMILES),inhibition
1,CN(C)c1nnnn1-c1ccc(Cl)cc1,2.64%
2,O=C(COC(=O)c1ccccn1)NNC(=O)c1ccc(Br)cc1,0.814%
3,CCC1C/C(=C/c2cccs2)C(=O)/C(=C/c2cccs2)C1 (stereo not given),-8.62%
4,CCCCCC(=O)N1CCN(S(=O)(=O)c2ccc3c(c2)OCCCO3)CC1,0.168%
5,N/C(=N\OC(=O)c1ccc([N+](=O)[O-])cc1)c1ccccn1,89.6% (active)
6,Cc1nn(C)cc1N1C(=O)c2cccc3c(N)ccc(c23)C1=O,0.391%
7,CC(CNc1ccc([N+](=O)[O-])c2cccnc12)Nc1c([N+](=O)[O-])cc(C(F)(F)F)cc1[N+](=O)[O-] (stereo not given),-1.48%
8,CC(=O)Nc1ccc(/C=C/C(=O)c2ccccc2)cc1,-16.7%
9,COc1cccc(C(=O)c2cc3ccc(O)cc3oc2=O)c1,96.9% (active)
10,O=c1oc2ccccc2cc1-c1cn(-c2ccccc2)c(=S)[nH]1,-12.9%
11,COc1ccc(OC)c(S(=O)(=O)NCCC(C)C)c1,0.429%
12,CC1CC(C)CN(CCC(=O)Nc2ccc3c(c2)CCC3)C1 (stereo not given),7.63%
13,CC(=NCc1ccco1)c1c(C(F)(F)F)[nH]n(-c2nc3ccccc3s2)c1=O,94.7% (active)
14,O=C(NCC1CCCO1)c1cc2c(s1)CCCC2 (stereo not given),0.761%
15,Cc1cc(=O)oc2c(C(=O)c3ccccc3)c(OCC(N)=O)ccc12,5.39%
16,COc1ccccc1OCc1nc2ccccc2s1,94.1% (active)
17,CC(C)C(=O)Nc1ccc(C(=O)NNC(=O)c2cccs2)cc1,-0.29%
18,FC(F)(F)c1ccnc(Oc2ccc(C3=NCCS3)cc2)c1,67.8% (active)
19,Cc1cc(C(=O)N/N=C/c2ccc(N3CCOCC3)cc2)c(C)o1,84.5% (active)
20,CCCCN1Cc2c(nc3cc(-c4ccccc4)[nH]n3c2=O)C1=O,1.85%
21,COc1ccc(NS(=O)(=O)c2cc(C(=O)Nc3ccccc3C(=O)O)ccc2C)cc1,-12.1%
22,CCOC(=O)C1(Cc2cccc(OC)c2)CCN(Cc2csc(C(C)=O)c2)CC1,-11.2%

row,Structure (SMILES),inhibition
1,Cc1ccc(N/C=C/C(=O)c2ccccc2)cc1C,88.8% (active)
2,COc1cccc(/C=N\Nc2nncc(-c3ccccc3)n2)c1,-14.9%
3,Cc1nc2ccc(C(=O)N/N=C/c3ccc(O)cc3)cc2[nH]1,-3.65%
4,Cc1ccc2sc(NNC(=O)c3ccc4c(c3)OCCO4)nc2c1C,-5.8%
5,CC(C)CC(O)C1CCN(C(=O)CCc2nnc(-c3ccc4c(c3)OCO4)o2)CC1 (stereo not given),-8.01%
6,Oc1ccccc1-c1cc(-c2ccc(Cl)cc2)n[nH]1,89.8% (active)
7,COc1ccc(/C=N/OCC(=O)N(Cc2ccccc2)c2ccccc2C(=O)O)cc1,-0.249%
8,Cc1ccccc1N/N=C/c1ccc(N2CCOCC2)cc1,-7.47%
9,O=C(Nc1ccccc1C(=O)O)c1ccc(N2C(=O)C3CC=CCC3C2=O)cc1 (stereo not given),21.2%
10,Cc1ccc(NC(=O)c2sccc2C)cc1[N+](=O)[O-],3.23%
11,O=C(Nc1ccc(C(=O)O)c(O)c1)c1ccccc1,76.3% (active)
12,CC(=O)N1CC(C)c2scc(C)[n+]2-c2ccccc21 (stereo not given),0.506%
13,Cc1cccc(C(=O)Nc2nnc(S(=O)(=O)N3CCCCCC3)s2)c1,18.3%
14,COc1cc(/C=N/Nc2nc3ccccc3s2)ccc1O,76% (active)
15,COc1cccc(-c2nnc(SCCOc3ccc4c(C)cc(=O)oc4c3)o2)c1,1.03%
16,COc1ccc(N(CC(=O)NCCSCc2cccc(Cl)c2)S(C)(=O)=O)cc1,4.81%
17,O=[N+]([O-])c1cc(S(=O)(=O)NCCc2ccccn2)ccc1Cl,-1.07%
18,Cc1ccc(-n2[nH]c(C)c(/C=N/NC(=O)c3cccc([N+](=O)[O-])c3)c2=O)cc1C,-5.78%
19,CC(=O)c1ccccc1NC(=O)CC1(CC(=O)O)CCCCC1,1.06%
20,CC(C)Sc1ncnc2c1cnn2-c1ccccc1,38.9%
21,CCOC(=O)c1cc2cc3ccccc3cc2oc1=O,-4.84%
